# eIF4H FP inh: inhibitors of RNA binding by human eIF4H; Q15056; eIF4H fluorescence polarization binding assay; inhibition, % at 35 µM; 0.94% of 290,000 active;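 also: calls also rest on retests at 20 µM and on dose response follow-up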
# MLLE-PAM2 inh: blocks PAM2 peptide binding to the PABP1 MLLE domain; 0.36% of 360,000 active; GST-MLLE / FITC-PAM2 fluorescence polarization; inhibition, % at 20 µM; P11940; AID 588489; in the data active = inhibition above about 35%, passing the limit was not always enough;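 also: plate controls were DMSO wells with GST-MLLE for no effect and wells lacking GST-MLLE protein for full effect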
# PHOSPHO1 inh: inhibitors of human PHOSPHO1 phosphatase; Q8TCT1; recombinant PHOSPHO1, absorbance phosphatase assay; inhibition, % at 13.3 µM; 1.1% of 290,000 active; in the data active = inhibition above about 60%
# Target sequence (Q8TCT1 whole entry, looked up): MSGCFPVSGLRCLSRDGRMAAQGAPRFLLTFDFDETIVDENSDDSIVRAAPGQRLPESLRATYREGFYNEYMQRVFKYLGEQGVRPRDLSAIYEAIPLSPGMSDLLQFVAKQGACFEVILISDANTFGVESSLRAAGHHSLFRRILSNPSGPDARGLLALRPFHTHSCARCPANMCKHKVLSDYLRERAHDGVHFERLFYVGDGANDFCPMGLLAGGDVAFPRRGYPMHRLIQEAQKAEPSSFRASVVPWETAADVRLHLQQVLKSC
# A3G deaminase: inhibitors of human APOBEC3G DNA deaminase; inhibition, % at 20 µM; recombinant A3G, ssDNA deamination FAM/TAMRA fluorescence; AID 493012; 0.28% of 330,000 active;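 active = inhibition of at least 40% at 20 µM, with no more than 30% in the related APOBEC3A deaminase screen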;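 also: plate controls were DMSO wells with A3G for no effect and wells lacking A3G enzyme for full effect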
# APOBEC3A inh: human APOBEC3A DNA deaminase inhibition. recombinant A3A, FAM/TAMRA ssDNA deamination fluorescence. inhibition, % at 20 µM. 0.41% of 330,000 active. P31941;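 active = at least 40% inhibition at 20 µM here, with at most 30% in a related deaminase screen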;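 also: plate controls were A3A with DMSO for no effect and wells lacking A3A enzyme for full effect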
# Target sequence (P31941 whole entry, looked up): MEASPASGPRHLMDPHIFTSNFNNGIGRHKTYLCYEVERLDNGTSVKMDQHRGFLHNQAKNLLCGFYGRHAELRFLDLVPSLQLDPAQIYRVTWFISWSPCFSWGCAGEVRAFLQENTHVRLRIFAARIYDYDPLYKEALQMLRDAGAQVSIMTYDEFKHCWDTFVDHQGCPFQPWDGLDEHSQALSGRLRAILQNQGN
# PABP polyA inh: blocks human PABP binding to poly(A) RNA | fluorescence polarization | calls only at 35 µM | 1% of 290,000 active | AID 2014;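 also: calls also rest on retests at 20 µM and on dose response follow-up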
# Starred values were filed as active, the others as inactive; i = inactive; u = inconclusive; x = not tested or not shown; + = active, no number. A selection: hits, their analogues and other compounds. The true share with any hit is near 2.6%. Unless noted, no rule for the calls is given here.
SMILES,eIF4H FP inh,MLLE-PAM2 inh,PHOSPHO1 inh,A3G deaminase,APOBEC3A inh,PABP polyA inh
CCOc1ccc(C(=O)NCC(=O)OCc2cc([N+](=O)[O-])cc3c2OCOC3)cc1OCC,-1,1,-2,-9,-4,i
O=C(NC(=S)Nc1ccc2c(c1)C(=O)c1ccccc1C2=O)c1ccc(F)cc1,70,x,6,2,2,+
O=C(N/N=C/c1ccsc1)c1cc2ccccc2o1,-10,0,26,-5,-4,i
CC(=O)NC(Cc1ccc(C)cc1)C(=O)NC1CCN(c2ncccc2[N+](=O)[O-])CC1 (stereo unspecified),-4,3,0,-9,-6,i
Cc1cc(C(=O)OCC(=O)c2ccc(Br)s2)c(C)o1,70*,x,11,-4,-2,+
O=C(/C=C/c1ccc(O)c(O)c1)c1ccc(S(=O)(=O)N2CCCCCC2)cc1,90*,-7,-5,-1,3,i
NC(=O)C1CCN(C(=O)CN2CCCc3ccccc32)CC1,78*,33,6,-8,-5,+
CCN1C(=O)[C@H]2[C@H]3CN=C(SCc4ccc(Cl)cc4)N3[C@@](C)(C(=O)OC)[C@H]2C1=O,x,18,x,1,0,x
Oc1ccccc1-c1cc(-c2ccco2)[nH]n1,-1,12,73*,-2,0,i
O=C(CCl)Nc1cccc2ncccc12,104*,14,9,-4,-2,+
O=C(CSc1nnc2ccccn12)NC(=O)c1ccccc1Cl,x,9,x,0,12,x
Cc1nn(CCc2n[nH]c(=S)n2-c2cccc(Cl)c2)c(C)c1[N+](=O)[O-],-13,-17,93*,13,-5,i
COc1ccc(C(=O)NCc2ccc3c(c2)cc(C)n3C)cc1,49,51*,52,-8,-5,i
Cc1ccc(C(=O)OCC(=O)Nc2sc3c(c2C#N)CCCCC3)cc1NC(=O)c1ccco1,28,-25,3,-4,-14,i
COc1ccc(-c2noc(C(=O)NCc3ccc(F)cc3)n2)cc1OC,-6,-3,23,-9,-3,i
COc1cc2nc(CCc3ccccc3)oc(=O)c2cc1OC,13,4,32,-14,-1,i
Cc1ccc(Cn2c(=N)c(S(=O)(=O)c3ccc(Br)cc3)cc3c(=O)n4ccccc4nc32)cc1,3,-26,24,3,0,i
COc1cccc2c1cc1c(=O)n(CC(=O)N3CCCC3)nc(C)n12,x,-7,x,x,x,x
NS(=O)(=O)c1ccc(NC(=O)C2(c3ccccc3)CCCC2)cc1,u,-15,4,-4,0,+
COc1ccc(C(=O)NCCc2ccc(Cl)cc2)cc1S(=O)(=O)N1CCCCC1C (stereo unspecified),x,-1,x,-5,-2,x
CCc1cc(C(=O)N2CCCC(Nc3ccc(F)c(F)c3)C2)n(C)n1 (stereo unspecified),-2,6,-13,-5,-1,i
COc1cccc(CN2CCC2(C)C(=O)Nc2ccc(C)c(O)c2)c1F (stereo unspecified),x,-7,x,x,x,x
CC1=NN(c2ccccc2)C(=O)C1C(=O)c1ccccc1 (stereo unspecified),-3,2,2,-4,-2,i
CCn1c(CN2CCCCCC2=O)nnc1SCc1cnc(-c2ccccc2)s1,2,-39,62*,-5,-1,i
O=C(Nc1ccc(N2CCCCC2)cc1)c1ccc([N+](=O)[O-])o1,74*,-7,4,6,17,+
SMILES,eIF4H FP inh,MLLE-PAM2 inh,PHOSPHO1 inh,A3G deaminase,APOBEC3A inh,PABP polyA inh
O=C(CSc1nnnn1-c1ccccc1)NC(=O)NCc1ccco1,92,-42,34,7,15,i
O=[N+]([O-])c1cc2oc3c(c2c(C=NCc2ccccc2)c1O)CCCC3,76*,-106,-2,-1,9,+
Cc1c(C(=O)NCc2cccc(Cl)c2)sc(=O)n1Cc1ccc(C(=O)N(C)C)cc1,x,-4,x,x,x,x
COC(=O)C1=COC(OC2OC(CO)C(O)C(O)C2O)C2C1C=CC2(O)CO (stereo unspecified),89*,-1,31,38,44,+
COc1cc(-c2nnc3sc(-c4cccs4)nn23)cc(OC)c1OC,-11,14,16,1,3,i
N=C1S/C(=C\c2ccco2)C(=O)N1c1nccs1,95*,7,-14,3,16,+
CCOC(=O)C(CC)Sc1nc2c(c(=O)[nH]c(=O)n2C)n1CCc1ccccc1 (stereo unspecified),1,40*,15,-7,1,i
CCOC(=O)N1CCC(Nc2nc3ccccc3n3nnnc23)CC1,u,8,-7,-6,-3,+
O=C(COC(=O)c1ccc(S(=O)(=O)N2CCCCC2)cc1)Nc1ccccc1Cl,x,-3,x,-2,1,x
Cc1cc(C)cc(C(=O)NCC(=O)OCC(=O)N2c3ccccc3NC(=O)C2(C)C)c1,76*,8,-6,16,10,+
COc1ccc(S(=O)(=O)N2CCCCC2c2cc(C(=O)Nc3ccc4c(c3)OCO4)no2)cc1 (stereo unspecified),x,-13,x,x,x,x
COc1ccc(CC(=O)OCc2cc3ccccc3[nH]c2=O)cc1,-8,10,0,-12,-5,i
Cc1nc2ccccn2c1C(=O)CSc1ccccc1,-9,1,36,-3,2,i
Cc1cc(O)c(C2=Nc3ccccc3SC(c3ccc(Cl)cc3)C2)c(=O)o1 (stereo unspecified),-4,27,3,-7,-2,i
Cc1ccc(SCc2cc(=O)c3c(=O)n(-c4ccccc4)[nH]c3[nH]2)cc1,93,17,42,10,5,+
CCN1CCc2nc3ccccc3c(C(=O)Nc3ccc(F)cc3)c2C1,15,-5,-19,-2,-5,i
Cc1cccc(N2CC(C(=O)Nc3nnc(SCC(=O)Nc4nccs4)s3)CC2=O)c1 (stereo unspecified),2,-20,4,-3,2,i
CCOC(=O)NC(Nc1sc2c(c1C(N)=O)CCCC2)(C(=O)OCC)C(F)(F)F (stereo unspecified),0,-8,73*,-6,0,i
C=CCN1CCc2nc(N)sc2CC1,14,21,1,x,x,i
COc1cc(OC)cc(C(=O)NNC(=O)c2ccc3c(c2)OCCO3)c1,x,0,x,1,1,x
Fc1ccc(NCc2nnc(SCc3nnc(-c4ccccc4)o3)n2Cc2ccccc2)cc1,58*,-57,23,-1,-1,i
Sc1oc(-c2ccccc2)cc1C=Nc1ccccc1,-1,-41,91*,0,-3,i
CCCCCCC(=O)N(O)C1CC(=O)N(c2ccc(C)cc2)C1=O (stereo unspecified),-9,44*,-14,39,0,i

# Bioassay records (PubChem)
